# Experimental data taken from PubChem BioAssay (NCATS).
# Results filed as inconclusive are left out. Calls of active or inactive are those of the source. Calls come from the whole dose curve; as a rule, active = well fitted curve in the direction sought with a large enough effect; inconclusive = small, poorly fitted or top-dose-only effect, or another doubt; inactive = no such curve, though single readings can be large; an effect the other way counts as inactive or inconclusive.
# What was measured:
# [1] = OV-KATE Cancer Cell Toxicity qHTS against the NCATS CANVASS Library (AID 1347345); conditions: OV-KATE cells viability, CellTiter-Glo luminescence, 72 h; note: potency is the fitted concentration of half-maximal effect
# In short: (§1)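 Viability was assessed by adding CellTiter-Glo reagent to treated cultures and reading luminescence after 15min at room temperature. Treatment lasted 72 h at 37 degrees C/5% CO2, using an 11-point series on 1000 cells/well.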
# [2] = HPAF-II Cancer Cell Toxicity qHTS against the NCATS CANVASS Library (AID 1347346); conditions: HPAF-II viability, CellTiter-Glo ATP luminescence, 72 h; note: potency is the fitted concentration of half-maximal effect; nearly all actives have a fitted effect of over 55% in size
# In short: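 Cytotoxicity in HPAF-II pancreatic cancer cells: 72 h treatment across 11 concentrations, ATP-based CellTiter-Glo luminescence endpoint.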
# [3] = UWB1.289 Cancer Cell Toxicity qHTS against the NCATS CANVASS Library (AID 1347347); conditions: UWB1.289 viability, CellTiter-Glo luminescence, 72 h; note: potency is the fitted concentration of half-maximal effect; nearly all actives have a fitted effect of over 60% in size
# In short: as §1
# [4] = OV-SAHO Cancer Cell Toxicity qHTS against the NCATS CANVASS Library (AID 1347348); conditions: OV-SAHO viability, CellTiter-Glo luminescence, 72 h; note: potency is the fitted concentration of half-maximal effect; nearly all actives have a fitted effect of over 55% in size
# In short: as §1
# [5] = Panc-1005 Cancer Cell Toxicity qHTS against the NCATS CANVASS Library (AID 1347349); conditions: Panc-1005 viability, CellTiter-Glo luminescence, 72 h; note: potency is the fitted concentration of half-maximal effect; nearly all actives have a fitted effect of over 60% in size
# In short: as §1
# [6] = SW1088 Cancer Cell Toxicity qHTS against the NCATS CANVASS Library (AID 1347350); conditions: SW1088 viability, CellTiter-Glo luminescence, 72 h; note: potency is the fitted concentration of half-maximal effect; nearly all actives have a fitted effect of over 75% in size
# In short: as §1
# [7] = U-118MG Cancer Cell Toxicity qHTS against the NCATS CANVASS Library (AID 1347351); conditions: U-118MG viability, CellTiter-Glo luminescence, 72 h; note: potency is the fitted concentration of half-maximal effect
# In short: as §1
# [8] = COV-362 Cancer Cell Toxicity qHTS against the NCATS CANVASS Library (AID 1347352); conditions: COV-362 viability, CellTiter-Glo luminescence, 72 h; note: potency is the fitted concentration of half-maximal effect
# In short: (§2)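 qHTS cytotoxicity: compounds tested in 11 concentrations on 1000 seeded cells per well over 72 h; bortezomib served as control; signal from CellTiter-Glo luminescence.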
# [9] = A2780 Cisplatin Sensitive Ovarian Cancer Cell Toxicity qHTS against the NCATS CANVASS Library (AID 1347353); conditions: A2780 ovarian cancer viability, ATPLite luminescence, 72 h; note: potency is the fitted concentration of half-maximal effect; nearly all actives have a fitted effect of over 60% in size
# In short: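 Seventy-two-hour exposure of cisplatin-sensitive A2780 ovarian cells to an 11-concentration qHTS series; cytotoxicity is inferred from loss of ATPLite luminescence. Bortezomib titration served as positive control.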
# [10] = UWB1.289-WTBRCA1 Cancer Cell Toxicity qHTS against the NCATS CANVASS Library (AID 1347354); conditions: UWB1.289-WTBRCA1 viability, CellTiter-Glo luminescence, 72 h; note: potency is the fitted concentration of half-maximal effect
# In short: as §2
# [11] = HEK-293 Cancer Cell Toxicity qHTS against the NCATS CANVASS Library (AID 1347355); conditions: HEK-293 viability, CellTiter-Glo luminescence, 72 h; note: potency is the fitted concentration of half-maximal effect; nearly all actives have a fitted effect of over 65% in size
# In short: as §2
# [12] = target: Luciferin 4-monooxygenase (Photinus pyralis) (UniProt P08659); test: Firefly luciferase counterscreen qHTS: Assay Interference Panel against the NCATS CANVASS Library (AID 1347363); conditions: purified firefly luciferase, luminescence inhibition, 5 min; series mostly up to 57.5 µM
# In short: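 Purified P. pyralis luciferase was added to compounds (11-point series) preincubated 15 min at room temperature with substrate containing 0.013 mM D-luciferin and 0.013 mM ATP; luminescence was read after 5 min.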
# [13] = KB-8-5-11 Cancer Cell Toxicity qHTS against the NCATS CANVASS Library (AID 1347364); conditions: KB-8-5-11 MDR cells viability, CellTiter-Glo, 72 h; note: potency is the fitted concentration of half-maximal effect; nearly all actives have a fitted effect of over 75% in size
# In short: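 Natural products were titrated in 11 points onto KB-8-5-11 cells, 500 per well, and cytotoxicity was scored from CellTiter-Glo luminescence after 72 hr culture.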
# [14] = KB-3-1 Cancer Cell Toxicity qHTS against the NCATS CANVASS Library (AID 1347366); conditions: KB-3-1 viability, CellTiter-Glo luminescence, 72 h; note: potency is the fitted concentration of half-maximal effect; nearly all actives have a fitted effect of over 75% in size
# In short: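 KB-3-1 cells (500/well) in DMEM with 10% FBS were exposed to compounds for 72 h at 37C. Viability was read by CellTiter-Glo luminescence.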
# [15] = qHTS for ATAD5 Agonist screened against the NCATS CANVASS Library (AID 1347367); conditions: HEK293T ATAD5-luciferase reporter, luminescence, 16 h; series mostly up to 46.1 µM;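 note: luciferase reporter driven by ATAD5 which rises upon DNA damage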
# In short: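 Luciferase reporter under ATAD5 control, stably integrated in HEK293T cells (2000/well). Compounds (11 points) incubated 16 h at 37C; viability read first by CellTiter-Fluor, then luminescence reporting ATAD5 activation. MMS positive control.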
# [16] = qHTS for ATAD5 Antagonist screened against the NCATS CANVASS Library (AID 1347370); conditions: HEK293T-ATAD5-luc, 5-FUrd stimulated, luminescence, 16 h; note: potency is the fitted concentration of half-maximal effect; nearly all actives have a fitted effect of over 65% in size
# In short: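 HEK293T cells with a stably integrated ATAD5-controlled luciferase reporter were exposed to compounds (11-pt) alongside 10 uM 5-fluorouridine as ATAD5 stabilizer for 16hr at 37C. Viability was read by CellTiter-Fluor fluorescence, then ATAD5 by luminescence.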
# [17] = target: Nuclear receptor subfamily 1 group I member 3 (Homo sapiens) (UniProt Q14994); test: qHTS for Constitutive Androstane Receptor (CAR) Agonist screened against the NCATS CANVASS Library (AID 1347373); conditions: HepG2-hCAR-CYP2B6 luciferase reporter, ONE-Glo luminescence; series mostly up to 46.1 µM;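 note: every well also contained 1.5 µM PK11195 alongside the test compound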
# In short: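 CAR agonism is scored as CYP2B6-promoter luciferase induction in a double-stable transfected HepG2 line, where 1.5uM PK11195 is included in each well. Compounds were tested over a 24hr exposure.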
# [18] = 10-beta competent E. coli microbial cell viability qHTS against the NCATS CANVASS Library (AID 1347376); conditions: E. coli 10-beta viability, BacTiter-Glo ATP luminescence, overnight; series mostly up to 46.1 µM
# In short: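 Cytotoxicity toward competent E. coli is scored from cellular ATP content via BacTiter-Glo luminescence following overnight compound exposure at 37C, 5% CO2.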
# [19] = qHTS for Antimalaria activity screened against the NCATS CANVASS Library (AID 1347380); note: potency is the fitted concentration of half-maximal effect; nearly all actives have a fitted effect of over 40% in size; conditions: P. falciparum Dd2 growth, SYBR Green fluorescence, 72 h
# In short: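 Growth inhibition of asexual erythrocytic P. falciparum Dd2 was quantified by SYBR Green DNA staining. Cultures grew 72 h with compound (11-point series) in hypoxic gas at 37C; lysis and staining lasted 18 h.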
# [20] = Inflammasome Signaling qHTS Counterscreen: IL-1-beta AlphaLISA counterscreen against the NCATS CANVASS Library (AID 1347381); conditions: Purified IL-1beta AlphaLISA signal interference counterscreen; series mostly up to 57.5 µM;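 note: cell-free check with purified IL-1β in medium and no THP-1 cells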
# In short: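 To flag interference with the AlphaLISA read-out, a known amount of purified IL-1-beta (4 pg) replaced cell supernatant. Detection used anti-IL-1-beta acceptor beads, biotinylated antibody and streptavidin donor beads at room temperature.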
# Luciferin 4-monooxygenase (Photinus pyralis), sequence (P08659 whole entry, looked up): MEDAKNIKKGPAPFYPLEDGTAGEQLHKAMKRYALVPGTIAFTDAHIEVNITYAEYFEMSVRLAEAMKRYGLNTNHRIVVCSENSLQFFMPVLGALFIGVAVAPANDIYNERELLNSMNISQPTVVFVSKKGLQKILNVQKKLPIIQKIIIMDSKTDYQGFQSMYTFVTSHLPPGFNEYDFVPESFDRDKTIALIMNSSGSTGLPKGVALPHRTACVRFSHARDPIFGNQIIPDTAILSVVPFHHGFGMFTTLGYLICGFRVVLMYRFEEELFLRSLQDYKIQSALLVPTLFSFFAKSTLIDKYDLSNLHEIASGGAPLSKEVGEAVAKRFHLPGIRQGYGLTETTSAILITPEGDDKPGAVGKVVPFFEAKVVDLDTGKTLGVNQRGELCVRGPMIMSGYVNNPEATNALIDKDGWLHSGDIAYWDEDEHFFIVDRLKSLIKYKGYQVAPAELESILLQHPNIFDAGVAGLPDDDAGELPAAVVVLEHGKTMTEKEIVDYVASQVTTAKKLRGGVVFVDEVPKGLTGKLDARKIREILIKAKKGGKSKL
# Nuclear receptor subfamily 1 group I member 3 (Homo sapiens), sequence (Q14994 whole entry, looked up): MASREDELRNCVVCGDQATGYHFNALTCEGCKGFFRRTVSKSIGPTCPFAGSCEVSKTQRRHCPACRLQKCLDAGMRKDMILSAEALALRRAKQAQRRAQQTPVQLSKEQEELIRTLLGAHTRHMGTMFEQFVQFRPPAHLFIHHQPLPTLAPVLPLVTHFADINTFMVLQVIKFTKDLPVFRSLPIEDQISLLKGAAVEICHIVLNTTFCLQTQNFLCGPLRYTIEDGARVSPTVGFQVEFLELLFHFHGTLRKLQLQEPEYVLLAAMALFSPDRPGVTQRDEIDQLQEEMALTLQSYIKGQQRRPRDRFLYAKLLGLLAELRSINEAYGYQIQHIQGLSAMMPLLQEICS
smiles,measurement,setting,value
CC(C)CC(=O)c1c(O)cc2c(c1O)C(CC(C)C)C1=C(O2)C(C)(C)C(=O)C(C)(C)C1=O (stereo not given),Potency,[1],18.8 µM (active)
same,Potency,[2],13.3 µM (active)
same,Potency,[3],13.3 µM (active)
same,Potency,[4],11.8 µM (active)
same,Potency,[5],14.9 µM (active)
same,Potency,[6],7.49 µM (active)
same,Potency,[7],10.6 µM (active)
same,Potency,[8],13.3 µM (active)
same,Potency,[9],16.6 µM (active)
same,Potency,[10],18.8 µM (active)
same,Potency,[11],20.9 µM (active)
same,outcome,[12],inactive
same,Potency,[13],16.6 µM (active)
same,Potency,[14],26.4 µM (active)
same,outcome,[15],inactive
same,Potency,[16],20.9 µM (active)
same,outcome,[17],inactive
same,outcome,[18],inactive
same,Potency,[19],0.594 µM (active)
same,outcome,[20],inactive
